Compound activity as filed in PubChem.
HT1080 IDH1KD tx: qHTS for induction of synthetic lethality in tumor cells producing 2HG: qHTS for the HT-1080-IDH1KD cell line. HT-1080 IDH1 knockdown viability, ATP luminescence, 48 h. Potency, µM (doses to about 46.1 µM), without a hit: at the highest dose activity, negative = toxicity, hits mostly cytotoxic. 2% of 360,000 active;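 note: 0% = DMSO wells and -100% = cell-free medium wells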
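After a 2 h attachment period, IDH1KD HT-1080 cells took pin-transferred compound for 48 h at 37 °C; ATP-based luminescence after 10 min room-temperature reagent incubation reported viability.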
DT40 TDP1 CPT: qHTS for Inhibitors of human tyrosyl-DNA phosphodiesterase 1 (TDP1): qHTS in cells in presence of CPT; chicken DT40 Tdp1-/-;hTDP1 cells + 20 nM CPT, ATP luminescence, 48 h; Potency, µM (titrated, usually from 46.2 µM), without a hit: at the highest dose activity change, negative = growth inhibition, hits mostly inhibitors; 12% of 420,000 active; AID 686979, 2013; note: nearly all actives have a fitted effect of over 55% in size
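Chicken DT40 Tdp1-/- cells stably complemented with human TDP1 were seeded at 400 cells/well in medium containing 20 nM camptothecin, exposed to pin-transferred compounds, and grown at 37 °C for at least 48 hr. Viability was read as ATP luminescence.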
KB-V1 MDR tox: qHTS assay for MDR1-selective chemotherapeutics: Primary screen using the drug-selected MDR subline cells KB-V1. 3.4% of 400,000 active. Potency, µM (doses to about 46.1 µM), usual class: cytotoxic. KB-V1 MDR cells viability, CellTiter-Glo, 72 h. AID 1347076, 2019; note: nearly all actives have a fitted effect of over 60% in size
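KB-V1, DMEM (no phenol red) + 10% FBS; cpd pin-transferred, titration series; 72 h, 37 degrees C; CellTiter-Glo, luminescence. Data normalized, curve-fit.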
HT1080NT lethal: qHTS for induction of synthetic lethality in tumor cells producing 2HG: qHTS for the HT-1080-NT fibrosarcoma cell line; HT-1080-NT fibrosarcoma viability, CellTiter-Glo ATP luminescence, 48 h; Potency, µM (highest dose often 46.1 µM), for the others: top-dose activity, negative = less viability, usual class: cytotoxic; 1.6% of 360,000 active; AID 686970, 2013;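 note: NT is the 2HG producing partner of a matched IDH1 knockdown line; 0% = DMSO-treated cells and -100% = media-only wells without cells; nearly all actives have a fitted effect of over 55% in size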
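Luminescent CellTiter-Glo readout after 48 hours of compound exposure at 37 degrees C defined viability of HT-1080-NT cells. Activity was normalized to DMSO wells and cell-free media wells; concentration-response curves were fitted and assigned curve classes.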
TDP1 cell noCPT: qHTS for Inhibitors of human tyrosyl-DNA phosphodiesterase 1 (TDP1): qHTS in cells in absence of CPT; DT40 Tdp1-/- hTDP1 cells, no CPT, ATP luminescence, 48 h; Potency, µM (titrated, usually from 46.2 µM), inactives show at the highest dose activity change, negative = growth inhibition, actives largely listed as inhibitors; 15% of 420,000 active; AID 686978, 2013; note: nearly all actives have a fitted effect of over 55% in size
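A cellular qHTS used chicken DT40 cells lacking endogenous Tdp1 but carrying stably transfected human TDP1. Compounds were applied without camptothecin, and cell growth kinetics were judged by ATP-dependent luminescence after ≥48 hr.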
KB-3-1 cytotox: qHTS assay for MDR1-selective chemotherapeutics: Primary screen using the parental adenocarcinoma cell KB-3-1; KB-3-1 viability, CellTiter-Glo ATP luminescence, 72 h; 1.4% of 400,000 active; AID 1347075, 2019; Potency, µM (series often up to 46.1 µM), hits mostly cytotoxic; note: nearly all actives have a fitted effect of over 60% in size
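Using CellTiter-Glo luminescence, growth of non-resistant KB-3-1 adenocarcinoma cells is assessed 72 h after pin-tool compound addition at 37 °C. Normalized responses across the concentration series yield fitted curves.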
* marks the source's active call; other numbers are inactive results; i = inactive; ? = inconclusive; / = not tested or not shown; ! = a repeat was not active. In the library only some 19% were active in any assay of this set; here they are far more common. Calls come from the whole dose curve; as a rule, active = well fitted curve in the direction sought with a large enough effect; inconclusive = small, poorly fitted or top-dose-only effect, or another doubt; inactive = no such curve, though single readings can be large; an effect the other way counts as inactive or inconclusive. Unless noted, % is set by controls: 0 for no effect and ±100 for the full control effect; potency is the fitted concentration of half-maximal effect.

SMILES	HT1080 IDH1KD tx	DT40 TDP1 CPT	KB-V1 MDR tox	HT1080NT lethal	TDP1 cell noCPT	KB-3-1 cytotox
O=C(NCc1csc(-c2cccs2)n1)Nc1ccc(C(F)(F)F)cc1	-2.3%	5.5%	i	5.3%	?	i
COc1ccc(NC(=O)C2(C)Cc3c(-c4ccc5c(c4)OCO5)ccnc3O2)cc1 (configuration not stated)	?	4.11µM*	?	?	2.91µM*	16.4µM*
Cc1ccc(NC(=O)CCS(=O)(=O)c2ccccc2)cc1S(=O)(=O)N1CCOCC1	1.0%	8.0%	i	-0.8%	-6.0%	i
COc1ccc(N2CCN(C(=O)c3ccc(Br)cc3)CC2)c([N+](=O)[O-])c1	9.6%	?	?	15.5%	18.4µM*	i
O=C(c1ccc2c(c1)N(Cc1cccc(Cl)c1)C(=O)c1ccccc1S2(=O)=O)N1CCCC1	/	23.1µM*	/	/	20.6µM*	/
CCc1ccc2c(c1)C(=O)C(=O)N2CCS(=O)(=O)c1ccccc1	-0.3%	2.91µM*	i	-7.6%	2.59µM*	i
CC(=O)C1=CCC(c2ccccc2)N(S(=O)(=O)c2cccc(C)c2)C1 (configuration not stated)	-27.4%	16.4µM*	i	?	13µM*	i
CCN(CC)S(=O)(=O)c1ccc2oc(C(=O)NCc3ccc(F)cc3)c(C)c2c1	-20.5%	13µM*	i	-21.4%	13µM*	i
CCOC(=O)c1sc2nccc(OC)c2c1N=CNOC	10.6%	4.0%	i	23.4%	-25.5%	i
CCOC(=O)C1C(=O)C=C(/C=C/c2ccc(N(C)C)cc2)CC1c1ccccc1 (configuration not stated)	1.7%	11.6µM*	i	12.6%	?	i
C=CC[C@H](CC(=O)NCCO)C(=O)NC[C@@H](OC(=O)[C@@H](CC=C)CC(=O)OC(C)(C)C)c1ccccc1	5.5%	?	i	7.3%	?	i
COc1ccc(C(=O)c2[nH]c(N)c(C(=O)NCCc3c[nH]c4ccccc34)c2-c2ccc(OC)c(OC)c2)cc1	?	16.4µM*	i	?	8.2µM*	?
C[C@]12CCC3C(CC[C@H]4CCCC[C@]34C)C1CC[C@@]2(O)CNCCO (some centres not stated)	-5.7%	13µM*	?	?	?	i
O=C(NCCc1ccc(Cl)cc1)C1CCN(S(=O)(=O)N2CCC3(CC2)OCCO3)CC1	15.7%	-10.9%	?	-2.2%	-17.4%	i
Oc1cccc2ccc(Nc3ccccn3)nc12	5.8µM*	1.64µM*	?	5.8µM*	3.66µM*	5.8µM*
CCOC(=O)c1cc(C#N)c(N2CCN(c3ccccn3)CC2)nc1-c1ccccc1	-10.2%	?	i	-29.5%	20.6µM*	i
Clc1cccc(-c2ccc(CNCc3ccccn3)o2)c1	-1.0%	?	i	-5.7%	?	i
CCc1ccc(/C=C\C(=O)N2CCc3ccccc3C2)cc1	21.4%	-1.4%	i	17.0%	2.1%	i
O=C(CSc1nnc(NC(=O)c2ccc(S(=O)(=O)N3CCOCC3)cc2)s1)Nc1ccccc1C(F)(F)F	-0.3%	-4.2%	i	0.2%	?	i
O=C(N/N=C/c1ccccc1OC(=O)c1ccc2c(c1)OCO2)c1ccccc1	-19.5%	4.11µM*	i	-2.2%	4.11µM*	i
C/C(Cn1nnc([N+](=O)[O-])n1)=N\NC(=O)c1ccc(C)cc1	-17.3%	13µM*	?	-0.6%	14.6µM*	?
